Assay results reported in PubChem BioAssay (NCI).
This is part of a sample that, as a whole, favours compounds with a hit. Of some 79,000 tested, about 15% had one in any assay. Unmarked numbers belong to inactive results. The source made the active and inactive calls. Rule as the data show it: active = growth inhibition above about 70%; inactive = the rest.

Columns and labels:
[1] = NCI Yeast Anticancer Drug Screen. Data for the rad50 strain (AID 155);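 also: 0% = growth of vehicle-only cultures of the same strain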; details: S. cerevisiae rad50 strain growth inhibition, stronger effect = higher value
In short: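 Yeast carrying a defined DNA repair defect were exposed to test compounds, and growth was compared with vehicle-treated controls to give percent inhibition.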

[2] = NCI Yeast Anticancer Drug Screen. Data for the mec2-1 strain (AID 157); details: S. cerevisiae mec2-1 strain, stronger effect = higher value
In short: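 Each compound was tested on mec2-1 yeast, a strain altered in DNA damage repair or cell cycle control. Growth inhibition is reported relative to vehicle.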

[3] = NCI Yeast Anticancer Drug Screen. Data for the sgs1 mgt1 strain (AID 161);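 also: 0% = growth of cultures given vehicle only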; details: S. cerevisiae sgs1 mgt1 strain, stronger effect = higher value
In short: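 Test agents were incubated with a DNA-repair-mutant yeast strain. Growth was then read and compared against vehicle-treated controls.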

[4] = NCI Yeast Anticancer Drug Screen. Data for the cln2 rad14 strain (AID 165);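 also: 0% = growth equal to vehicle treated cultures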; details: S. cerevisiae cln2 rad14 strain, stronger effect = higher value
In short: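 Test compounds were added to cln2 rad14 yeast cultures; inhibition of growth was then determined by comparison with vehicle treatment.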

[5] = NCI Yeast Anticancer Drug Screen. Data for the bub3 strain (AID 167); details: S. cerevisiae bub3 mutant strain, stronger effect = higher value
In short: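 Compounds were applied to a genetically altered yeast strain carrying a cell-cycle control defect. Growth inhibition was scored against vehicle-treated controls.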

[6] = NCI Yeast Anticancer Drug Screen. Data for the mlh1 rad18 strain (AID 175); details: S. cerevisiae mlh1 rad18 strain growth inhibition, stronger effect = higher value
In short: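 Inhibition values reflect reduced growth of mutant yeast versus vehicle-treated controls following compound exposure; the mutations affect DNA damage repair.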

[7] = at 5.0 µM (retest, dose inferred, filed as 0.5)
[8] = at 50.0 µM (retest, dose inferred, filed as 5.0)

Row | SMILES | growth inhibition [1, 7] | growth inhibition [1, 8] | growth inhibition ([1]; at 50.0 µM) | growth inhibition [2, 7] | growth inhibition [2, 8] | growth inhibition ([2]; at 50.0 µM) | growth inhibition [3, 7] | growth inhibition [3, 8] | growth inhibition ([3]; at 50.0 µM) | growth inhibition [4, 7] | growth inhibition [4, 8] | growth inhibition ([4]; at 50.0 µM) | growth inhibition [5, 7] | growth inhibition [5, 8] | growth inhibition ([5]; at 50.0 µM) | growth inhibition [6, 7] | growth inhibition [6, 8] | growth inhibition ([6]; at 50.0 µM)
1 | O=C1c2ccc3c4ccccc4n(Cc4ccccc4)c3c2C(=O)N1c1ccccc1 | 87% (active) | 87% (active) | 92% (active) | 62% | 62% | 93.4% (active) | 39% | 39% | 92.5% (active) | 75% (active) | 75% (active) | 92.2% (active) | 80% (active) | 80% (active) | 91.5% (active) | – | – | –
2 | CC(C)N(C(=O)C12C3C4C5(C#N)C3C1(C#N)C5C42I)C(C)C (configuration not stated) | 41% | 41% | 82% (active) | 22% | 22% | 48% | 13% | 13% | 31.6% | 12% | 12% | 68.5% | 17% | 17% | 91.5% (active) | 11% | 11% | 46.4%
3 | CC(=O)SCC(=O)Nc1ccc(Cl)cc1 | 9% | 91% (active) | 88% (active) | 1% | 81% (active) | 68.9% | -4% | 85% (active) | 91.1% (active) | 2% | 43% | 58.5% | -18% | 90% (active) | 79.9% (active) | 7% | 90% (active) | 91.6% (active)
4 | CCCCCCCCCCCCS(=O)(=O)CC(Br)C(=O)c1ccco1 (configuration not stated) | 57% | 96% (active) | 94.2% (active) | 42% | 97% (active) | 96.9% (active) | 67% | 96% (active) | 95.3% (active) | 12% | 90% (active) | 93.7% (active) | 43% | 95% (active) | 95.1% (active) | 68% | 93% (active) | 95.3% (active)
5 | Fc1ccc2c(c1)Nc1cc(F)cc(F)c1S2 | -4% | 54% | 2.7% | -5% | 12% | -2% | -4% | 36% | 65.7% | 0% | 1% | 2.75% | -3% | 5% | 40.8% | -6% | 48% | 21.5%
6 | CC(C)C(Br)CC/C(CBr)=C(\Cl)CCl (configuration not stated) | 24% | 99% (active) | 87% (active) | 21% | 99% (active) | 85.1% (active) | 13% | 99% (active) | 92.5% (active) | 17% | 98% (active) | 90.2% (active) | 30% | 99% (active) | 92.2% (active) | 17% | 99% (active) | 56.4%
7 | CC1CCCC(CCN(C)CCC2CCCCC2)CC1 (configuration not stated) | 21% | 98% (active) | 99.3% (active) | 9% | 99% (active) | 99.2% (active) | 35% | 99% (active) | 99.4% (active) | 21% | 97% (active) | 99.1% (active) | 7% | 79% (active) | 99% (active) | – | – | –
8 | COc1ccccc1CN1CCCN(Cc2ccccc2OC)C1c1cc(Cl)cc(Cl)c1O | 16% | 93% (active) | 69.2% | 11% | 100% (active) | 15.3% | 19% | 99% (active) | 97.5% (active) | -2% | 97% (active) | 6.2% | 4% | 98% (active) | 9.3% | – | – | –
9 | CCC(C)(O)C#Cc1ccc(C)nc1 (configuration not stated) | 2% | 6% | 16.1% | 0% | 3% | 9.4% | -2% | 2% | 7.7% | 0% | -1% | 14.5% | 1% | -1% | 13.8% | -12% | 4% | 0.4%
10 | CCSC(=O)/C=C1\CN(C(=O)OC(C)(C)C)C1C(=O)OC(C)(C)C (configuration not stated) | -23% | -7% | 30.1% | -40% | -9% | 26.9% | -44% | -2% | 56% | -35% | 14% | 72.9% (active) | -57% | 10% | 58.5% | -15% | 12% | 70% (active)
11 | Cc1c[nH]c(C(=O)O)c1-c1ccc2c(-c3ccccc3)nc3ccccc3n12 | 14% | 96% (active) | 82.8% (active) | 11% | 99% (active) | 91% (active) | 10% | 99% (active) | 89.4% (active) | 8% | 99% (active) | 89% (active) | 13% | 99% (active) | 85.9% (active) | 12% | 95% (active) | 91.8% (active)
12 | CC/C(Cl)=N\OC(=O)Nc1ccc(F)c(Cl)c1 | -8% | 98% (active) | 58.5% | 5% | 96% (active) | 84.4% (active) | 36% | 99% (active) | 83.7% (active) | 31% | 75% (active) | 51% | 5% | 92% (active) | 78.2% (active) | -8% | 94% (active) | 69.3%
13 | CSc1nc(C)cc(SCc2ccc(Cl)cc2Cl)n1 | -3% | 4% | -20.9% | -3% | -7% | -20.6% | -2% | 8% | -0.95% | 2% | -1% | -36.7% | 2% | 18% | 75% (active) | – | – | –
14 | COC(=O)c1cc(-c2ccc(C)cc2)c2c(=O)n(-c3ccccc3)[nH]c2n1 | 8% | 75% (active) | 72.9% (active) | 5% | 71% (active) | 94.9% (active) | -7% | 51% | 51.1% | 11% | 87% (active) | 94.8% (active) | 4% | 69% | 92.8% (active) | -3% | 85% (active) | 85.9% (active)
15 | COC1=CC(=O)[C@H]2CC(C)=CC[C@]2(C)C1=O | -3% | 2% | 9.35% | 1% | 0% | 6.55% | 2% | 0% | -4.75% | 1% | -2% | 84% (active) | -1% | 0% | 3.35% | -1% | 1% | 15.1%
16 | COc1cc([C@H]2c3c(cc(OC)c(OC)c3OC)CC3COC(=O)[C@@H]32)cc2c1OCO2 (some centres not stated) | 4% | 37% | 95.5% (active) | 2% | 25% | 98.8% (active) | 9% | 38% | 52.2% | 1% | 4% | 98.5% (active) | -2% | 53% | 99.3% (active) | -2% | 9% | 97.5% (active)
17 | CCCn1cc2c(SC)nc(SC)nc2n1 | -1% | 5% | 98.1% (active) | 0% | 46% | 98.3% (active) | -2% | 10% | 97% (active) | 2% | 38% | 87.3% (active) | 4% | 99% (active) | 99.5% (active) | – | – | –
18 | O=NNc1ccc(-c2ccc([N+](=O)[O-])cc2)cn1 | 18% | 47% | 25.4% | 11% | 37% | 5.85% | 8% | 31% | 30.6% | 26% | 31% | 34.2% | 14% | 18% | -11.7% | 10% | 48% | 30.1%
19 | Clc1nc(Cl)nc(N2CCCc3ccccc32)n1 | -24% | 78% (active) | 69.1% | -10% | 78% (active) | 70.9% (active) | -19% | 67% | 85.9% (active) | 22% | 56% | 74.7% (active) | -10% | 91% (active) | 79% (active) | 2% | 82% (active) | 74.3% (active)
20 | N#CC(CCCCl)(c1ccccc1)c1ccccc1 | 2% | 33% | 86.8% (active) | 3% | 32% | 84% (active) | 4% | 51% | 88.5% (active) | 0% | -3% | 41.8% | -1% | 22% | 67% | – | – | –
